Measurements as given in ChEMBL document CHEMBL3988442, “University of Dundee, Small-Polar-MMV Screening Library” (2021).
Screen size: about 67,000 compounds; about 300 (0.45%) showed an effect of 50% or more. The full list was thinned out, with strong results kept by preference.

biological target: Polyketide synthase Pks13 (Mycobacterium tuberculosis (strain ATCC 25618 / H37Rv)) (UniProt I6X8D2); assay: Mycobacterium tuberculosis Polyketide synthase 13 Thioesterase (PKS13); assay type: functional; set-up: scale not given: in the data most compounds retested in dose-response had high values; settings: 30 µM
Sequence (I6X8D2 whole entry): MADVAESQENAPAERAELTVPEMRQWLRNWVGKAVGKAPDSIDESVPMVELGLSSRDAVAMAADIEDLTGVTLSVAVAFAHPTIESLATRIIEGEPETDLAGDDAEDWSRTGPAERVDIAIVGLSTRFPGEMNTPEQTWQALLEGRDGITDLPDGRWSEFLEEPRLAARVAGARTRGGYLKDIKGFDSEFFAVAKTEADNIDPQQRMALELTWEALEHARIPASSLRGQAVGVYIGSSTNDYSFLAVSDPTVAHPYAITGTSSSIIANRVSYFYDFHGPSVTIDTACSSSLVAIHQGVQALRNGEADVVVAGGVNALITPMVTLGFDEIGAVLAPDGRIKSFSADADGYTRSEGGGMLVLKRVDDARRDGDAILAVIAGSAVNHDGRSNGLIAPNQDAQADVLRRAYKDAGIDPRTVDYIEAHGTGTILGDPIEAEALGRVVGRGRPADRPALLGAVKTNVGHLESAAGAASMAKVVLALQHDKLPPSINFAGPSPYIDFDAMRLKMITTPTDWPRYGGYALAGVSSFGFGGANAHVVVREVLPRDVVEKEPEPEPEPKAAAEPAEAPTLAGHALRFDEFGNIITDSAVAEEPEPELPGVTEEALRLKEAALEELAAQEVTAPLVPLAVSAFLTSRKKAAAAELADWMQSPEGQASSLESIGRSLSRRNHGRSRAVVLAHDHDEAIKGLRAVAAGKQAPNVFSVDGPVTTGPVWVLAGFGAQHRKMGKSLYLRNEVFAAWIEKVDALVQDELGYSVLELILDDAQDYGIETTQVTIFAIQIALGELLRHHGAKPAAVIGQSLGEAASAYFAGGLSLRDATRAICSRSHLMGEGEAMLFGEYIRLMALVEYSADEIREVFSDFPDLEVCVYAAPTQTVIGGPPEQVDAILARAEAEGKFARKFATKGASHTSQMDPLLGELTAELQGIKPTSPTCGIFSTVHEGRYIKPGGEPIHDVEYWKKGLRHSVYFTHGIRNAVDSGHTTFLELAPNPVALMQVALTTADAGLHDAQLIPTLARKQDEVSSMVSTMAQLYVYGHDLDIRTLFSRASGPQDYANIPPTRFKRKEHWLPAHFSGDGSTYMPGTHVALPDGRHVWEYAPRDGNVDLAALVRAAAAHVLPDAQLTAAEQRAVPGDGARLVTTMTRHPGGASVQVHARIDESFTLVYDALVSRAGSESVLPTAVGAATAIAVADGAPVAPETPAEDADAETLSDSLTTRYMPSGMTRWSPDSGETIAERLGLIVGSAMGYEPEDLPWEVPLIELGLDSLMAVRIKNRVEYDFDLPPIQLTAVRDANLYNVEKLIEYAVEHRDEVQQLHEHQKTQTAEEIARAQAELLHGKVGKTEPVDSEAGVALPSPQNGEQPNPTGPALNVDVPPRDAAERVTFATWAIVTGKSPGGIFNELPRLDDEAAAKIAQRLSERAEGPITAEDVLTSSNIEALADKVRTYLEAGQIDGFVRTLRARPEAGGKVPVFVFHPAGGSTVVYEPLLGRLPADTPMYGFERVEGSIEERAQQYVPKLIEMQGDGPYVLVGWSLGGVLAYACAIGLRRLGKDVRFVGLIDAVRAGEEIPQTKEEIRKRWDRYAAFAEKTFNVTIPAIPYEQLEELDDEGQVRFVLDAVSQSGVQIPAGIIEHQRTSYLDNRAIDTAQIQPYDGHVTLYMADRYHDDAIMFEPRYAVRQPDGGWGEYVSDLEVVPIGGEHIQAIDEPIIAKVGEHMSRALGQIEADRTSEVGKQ

Row | Structure (SMILES) | Percent Effect [%]
1 | Cc1cnc(CNC(=O)[C@@]23CCO[C@@H]2CCN(c2ncccn2)C3)cn1 | -4.01
2 | OCC1(CCOc2ccccc2)CCCN(c2ccc(Cl)cn2)C1 (stereo unspecified) | 56.5
3 | CC(C)NC(=O)N1CCCn2cnc(CN3CCCC3=O)c2C1 | -40.2
4 | CC(=O)N1CCO[C@@H]2CN(C(=O)NCc3ccccc3)CC[C@@H]2C1 | -30.5
5 | Cc1csc([C@H]2C[C@@H]3CCN(Cc4cc(C)on4)C[C@H]3O2)n1 | -10.9
6 | Cn1cc(CN2CC[C@@H]3[C@@H]2CCN3C(=O)Cc2cccc(F)c2)cn1 | -2.13
7 | CCc1cnc(N2CC[C@H]3[C@@H]2CCC(=O)N3c2ccccc2)nc1 | -13.3
8 | O=C(c1ccc(-n2ccnc2)cc1)N1CCCC1 | -36.5
9 | CN1CCN2C[C@@H](CO)[C@H](c3ccccc3)[C@H]2C1 | 1.92
10 | CCC(=O)NCC(=O)NCC(C)(C)c1cccc(Br)c1 | 50.4
11 | CCn1cc(-c2cc(C(F)F)n3nc(CCC(=O)O)nc3n2)cn1 | 32.3
12 | CC(C)CNC(=O)c1cn(-c2ccccn2)c(=O)c2ccccc12 | 42.5
13 | Cc1cccc(C(C)CNS(=O)(=O)CCCC#N)c1 (stereo unspecified) | 50.7
14 | Cc1cc(C(=O)NCCN2CCC(C)CC2)nn1C(C)(C)C | -8.5
15 | O=C1OCCN1CC(=O)N1C[C@H]2CC[C@@H]1CN(C(=O)c1ccccn1)C2 | -14.6
16 | Cc1cccc(CN2C(=O)C[C@H]3[C@@H]2CCN3Cc2ccco2)n1 | -23.1
17 | CC1CCN(S(=O)(=O)c2cccn(CC(=O)NC(C)(C)C)c2=O)CC1 | -9.8
18 | COCCS(=O)(=O)NCC(C)c1cccc(C)c1 (stereo unspecified) | -20.8
19 | C/C(NC(=O)c1ccco1)=C1/C(=O)C[C@@H]2[C@H]1C2(C)C | 0.624
20 | Cc1nnc(N2C[C@@H]3CCCO[C@@H]3[C@H](N(C)C)C2)s1 | 26.3
21 | CN(C)C[C@@H]1[C@H]2CN(C(=O)c3cc(=O)[nH]c4ccc(F)cc34)C[C@@H]12 | 55.8
22 | CN(C)C(=O)N1C[C@@H]2CC[C@H](C1)N(C(=O)CCCn1cncn1)C2 | -5.92
23 | Cc1nc(CN(C)C(=O)NC(C)c2ccc3c(c2)OCCO3)cs1 (stereo unspecified) | 58

Row | Structure (SMILES) | Percent Effect [%]
24 | Cc1ccc(S(=O)(=O)n2ccn(C(=O)COc3ccccc3)c2=O)cc1 | -1
25 | CCNS(=O)(=O)c1ccc(C)c(C(=O)N(C)Cc2ccccc2C)c1 | -0.166
26 | CNC(=O)CNC1CC2(CCN(c3ncccn3)CC2)c2ccccc21 (stereo unspecified) | 61.9
27 | CC(C)(C)OC(=O)N1CCCCC1C(=O)NCc1cc[nH]n1 (stereo unspecified) | -18.2
28 | O=C(c1cnccn1)N1C[C@@H]2CC[C@H](C1)N(S(=O)(=O)c1cccnc1)C2 | 56.1
29 | COC(=O)c1sc2cccc(F)c2c1CNC(=O)C1CC1 | 1.9
30 | CN(C)C(=O)CO[C@@H]1CC[C@H]2[C@H]1OCCN2C(=O)C1CCOCC1 | -1.73
31 | Cn1cncc1CN1C[C@@H]2OCCN(c3ncccn3)[C@@H]2C1 | -16.4
32 | Cc1c(C(=O)NCCCC(N)=O)sc2ccc(F)cc12 | 0.295
33 | CCOC[C@]12COC[C@H]1CN(Cc1ccc(F)c(F)c1)C2 | -14.9
34 | CCS(=O)(=O)N1CCC(CSc2ccccc2)C1 (stereo unspecified) | 9.93
35 | CCN1C(=O)C[C@@H]2[C@@H]1CCN2S(=O)(=O)Cc1ccc(C)cc1 | 16.4
36 | c1cnc(NC[C@H]2OC[C@@H]3CCN(Cc4ccsc4)C[C@@H]32)nc1 | -14
37 | CCNC(=O)NCCCn1nc2ccccn2c1=O | 0.265
38 | Cc1cc(CN2C[C@@H]3COC[C@@H](C(=O)N4CCCCO4)[C@@H]3C2)oc1C | -7.51
39 | CS(=O)(=O)NCc1cc(-c2cc(F)cc(F)c2)nc(N2CCOCC2)n1 | 22.5
40 | O=C(Nc1cccnc1)[C@H]1COC[C@H]2CN(C3CCCC3)C[C@H]21 | -10.2
41 | CCOCC1CN(C(=O)c2cccn2C)Cc2cnn(CC3CC3)c21 (stereo unspecified) | -11.3
42 | CCOc1c(Br)cc(/C=C/c2ncc(C(=O)O)s2)cc1OC | -5.74
43 | CCNc1nc(-c2cccnc2)c(-c2ccnc(NS(C)(=O)=O)n2)s1 | 17.5
44 | CC(=O)c1ccc(N2CCCC(CO)(CCc3ccccc3)C2)nc1 (stereo unspecified) | 55.1
45 | CCC1=N[C@@]2(CC[C@@H]3CN(S(=O)(=O)CC)C[C@@H]32)C(=O)N1CCOC | -31.3
46 | CN(CCc1cccs1)C(=O)Nc1ccc2c(c1)C(=O)N(C)CC2 | 31.9

Row | Structure (SMILES) | Percent Effect [%]
47 | CCc1n[nH]c(C2CN(C(=O)c3nc(C)n4ccccc34)CCO2)n1 (stereo unspecified) | 83
48 | Cn1nnc(NCc2ccc(-c3ccc(Br)cc3)o2)n1 | 13.4
49 | Cc1cccc(CN2C[C@H]3C[C@H](C(=O)NCc4cccnc4)[C@@H](C2)O3)c1 | 2.63
50 | c1ccc(O[C@@H]2CN(Cc3nccs3)[C@@H]3CCCO[C@@H]32)nc1 | -21.3
51 | Cc1cc(OCc2cccc(F)c2)ccc1NC(=O)C(C)NC(N)=O (stereo unspecified) | -1.33
52 | Cc1cc(CN2CCN(CC3CC3)[C@@H]3CS(=O)(=O)C[C@@H]32)ccc1F | -14.2
53 | Cc1nn(C)c2c(=O)n(CC(=O)NC3CCCCC3)ccc12 | -9.58
54 | Cc1nnc([C@H]2CCN(CCCc3ccccc3)C2)o1 | 8.46
55 | CCCc1ccc(CN2CCN(C(=O)CC(C)C)[C@@H]3CS(=O)(=O)C[C@@H]32)o1 | -12.9
56 | CNC(=O)[C@@]12CCCN(c3ncccn3)[C@@H]1CN(c1ncc(C)cn1)C2 | -27.3
57 | Cc1nc(C)n(C2CCCN(C(=O)c3cc4ccccc4n3C)C2)n1 (stereo unspecified) | -20.9
58 | Cc1c[nH]c(C(=O)N2C[C@H]3CC[C@@H]2CN(Cc2cscn2)C3)n1 | -15.7
59 | COc1cccc(N2CCN(C(=O)C(O)c3ccccc3Cl)CC2=O)c1 (stereo unspecified) | 55.5
60 | CC(C)CN1C(=O)CO[C@@H]2CN(C(=O)NC(C)C)C[C@H]21 | -42.5
61 | CC(C)N1C(=O)CO[C@H]2CCN(C(=O)c3ccc4c(c3)CCC4)CC[C@@H]21 | 13
62 | O=C(O)c1csc(S(=O)(=O)Nc2cccc(OCC(F)(F)F)c2)c1 | 50
63 | Cc1ccc(C(=O)N2CCC3(CC2)c2ccccc2[C@@H](N)[C@@H]3O)c(=O)[nH]1 | 70
64 | Cc1cc(NCc2cccc(C#N)c2)ccc1C(N)=O | -10.5
65 | Cc1cc2c(N)nc(=O)n(CC(=O)Nc3ccccc3)c2s1 | 61
66 | O=C(O)c1cn(-c2ccccn2)c(=O)c2ccccc12 | 57
67 | CN1CCC(NC(=O)c2cc(Cl)cc(Br)c2O)C1=O (stereo unspecified) | 11.2
68 | CS(=O)(=O)CCSc1n[nH]c(-c2ccc3c(c2)CCC3)n1 | 1.98
69 | O=C(c1cc(-c2ccco2)nc2c(Cl)cccc12)N1C[C@H]2CNC[C@H]2C1 | -42.7

Row | Structure (SMILES) | Percent Effect [%]
70 | COCCCNC(=O)c1cn(C(C)(C)C)c2ncccc12 | 0.73
71 | Cc1nc([C@H]2C[C@@H]3CCN(Cc4scnc4C)C[C@H]3O2)no1 | -27.4
72 | Cc1csc(CNc2cnc3c(c2)c(C)nn3C)n1 | 54.4
73 | CC(O)CN1CCC(CNCc2c[nH]nc2C(C)(C)C)CC1 (stereo unspecified) | 110
74 | CN(C)C(=O)c1cn[nH]c1C1(C)CCCN(Cc2ccccn2)C1 (stereo unspecified) | -25
75 | O=C(C1CCCO1)N1C[C@@H]2CCN(c3cnccn3)C[C@@H]2C1 (stereo partly specified) | -10.1
76 | C[C@H](NC(=O)c1cccc(CCC(C)(C)O)c1)C(N)=O | 54
77 | O=C(O)[C@]12CCCN(Cc3ccncc3)[C@@H]1CCN(c1cnccn1)C2 | -7.13
78 | CCS(=O)(=O)N1C[C@H]2CC[C@](O)(c3ccc(C)cc3)[C@H]2C1 | 8.05
79 | CN(C)C(=O)[C@]12CCCN(CC3CC3)C[C@H]1CN(c1ccccn1)C2 | -21.7
80 | CSCC[C@@H]1CN2CCC[C@H]2CN1Cc1coc2ccc(Cl)cc2c1=O | -2.59
81 | CCCn1c(N2CCCC2)nc2c(C)nn(C)c2c1=O | 67
82 | CNc1cncc(C2CCCN2C(=O)c2ccc3oc(=O)n(C)c3c2)n1 (stereo unspecified) | -18.4
83 | O=S(=O)(c1ccccc1)N1C[C@@H]2CCCCN(Cc3cccs3)[C@@H]2C1 | -1.03
84 | O=S1(=O)C[C@@H]2[C@H](C1)N(Cc1cc(Cl)cc(Cl)c1)CCN2CC1CC1 | -18.6
85 | CCc1cc(C(=O)N2CCC(c3cc4ncccc4cn3)CC2)on1 | 16.1
86 | O=C(C[C@@H]1COC[C@H]2CN(C(=O)c3cccnc3)C[C@@H]12)N1CCOCC1 | -5.25
87 | Cn1cncc1-c1nnc([C@H]2CCN(Cc3ncc[nH]3)C2)o1 | 61
88 | CN1CCC(NC(=O)c2cc(Br)cc(Cl)c2O)C1=O (stereo unspecified) | 11.6
89 | COCc1nc(C(=O)OCC2CCN(c3ccccc3)C2)cs1 (stereo unspecified) | 58.1
90 | CC(C)n1cnc(-c2nc(C(=O)NC3CC3)c3ccccn23)c1 | 22.1
91 | Cc1cnc(N2CCC(c3ccncc3)CC2)nc1-c1ccnn1C | -33.3
92 | CCN(Cc1nc2c(cnn2C)c(=O)[nH]1)c1ccc(F)cc1 | -7.87

Row | Structure (SMILES) | Percent Effect [%]
93 | Cc1cccc(CN2C[C@@H]3COC[C@]3(CNC(=O)N3CCCC3)C2)n1 | -7.01
94 | COc1ccc(NC(=O)Cn2c(=O)nc(N)c3cc(C)sc32)cc1 | -1.59
95 | O=S(=O)(Nc1cnc(N2CCOCC2)nc1)c1ccc(C(F)(F)F)cc1 | -20.2
96 | CC(C)c1noc(CC[C@@H]2CCCN3CCCC[C@H]23)n1 | -17.9
97 | COCCCC1CCN([C@@H]2c3ccccc3C3(CCNCC3)[C@H]2O)CC1 | -6.55
98 | Cc1noc(C)c1CN1C[C@H](OCC2CCN(C)CC2)[C@H]2COC[C@H]21 | -13.4
99 | Cc1ncsc1CN1C[C@H](C(=O)NCC2CC2)[C@@H]2CCO[C@@H]2C1 | -19.8
100 | CCN1CCC(NC(=O)Cc2csc(C(C)(C)C)n2)CC1 | -28.7
101 | CCc1[nH]c2c(CNc3nc(C)cc(NC)n3)cc(C)cc2c1C | 146
102 | CN1C[C@@H](C(=O)NC(C)(C)C)[C@@]2(CCc3ccccc3C(=O)N2)C1 | 1.71
103 | CNC(=O)c1cc2c(nc1NC(C)C)CCN(C(=O)NC(C)C)CC2 | 29.7
104 | CN1CCc2ccc(NCc3cccs3)cc2C1=O | 126
105 | COCCOCC(=O)N1C[C@H]2CC[C@@H]1CN(C1Cc3ccccc3C1)C2 | -22.6
106 | CO[C@@H]1CCN(Cc2cnn(C)c2)[C@@H]2CN(Cc3ccco3)C[C@@H]21 | -33
107 | CN(C)S(=O)(=O)N1CC[C@]2(O)CCN(c3ncccn3)C[C@@H]2C1 | 5.3
108 | Cc1noc(C)c1CN1CC[C@H]2[C@H]1CCN2CC1CCOCC1 | 10.3
109 | CS(=O)(=O)c1ccc(-c2nc(C(=O)N3CCCC3)n3ccccc23)cc1 | 74.1
110 | CCOC1CC2(CCN(C(=O)Cc3ccccn3)CC2)C1 | 58.6
111 | CC[C@H](C)[C@H](N)C(=O)Nc1nc(-c2cnc(N3CCOCC3)nc2)cs1 | 36.7
